Results reported in the supplement of paper PMC9694430.

Experiments:
Experiment in all cases: thermal shift delta Tm vs DMSO control; higher = stronger stabilization (binding)
Conditions in all cases: 12.5 µM; protein concentration 2 µM
LOC_OS04G57630-cb004 = tested on: LOC_OS04G57630-cb004
How it was run: (§1)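 Purified, E. coli-expressed rice kinase domain constructs were tested by differential scanning fluorimetry in 96-well plates: 19.5 μl of 2 μM kinase in 100 mM potassium phosphate pH 7.5, 150 mM NaCl, 10% glycerol, 5 × SYPRO Orange, plus compound in DMSO. Fluorescence was read from 25°C to 95°C at 0.05°C/s. Melting temperatures came from Boltzmann fits, and the shift is the triplicate mean relative to protein with DMSO alone.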

LOC_OS05G07850-cb002 = tested on: LOC_OS05G07850-cb002
How it was run: as §1

LOC_OS05G16824-cb004 = tested on: LOC_OS05G16824-cb004
How it was run: as §1

LOC_OS05G28520-cb001 = tested on: LOC_OS05G28520-cb001
How it was run: as §1

LOC_OS05G30820-cb001 = tested on: LOC_OS05G30820-cb001
How it was run: as §1

LOC_OS05G43570-cb004 = tested on: LOC_OS05G43570-cb004
How it was run: as §1

LOC_OS06G16330-cb003 = tested on: LOC_OS06G16330-cb003
How it was run: as §1

LOC_OS06G22820-cb001 = tested on: T1, LOC_OS06G22820-cb001
T1 sequence (whole entry): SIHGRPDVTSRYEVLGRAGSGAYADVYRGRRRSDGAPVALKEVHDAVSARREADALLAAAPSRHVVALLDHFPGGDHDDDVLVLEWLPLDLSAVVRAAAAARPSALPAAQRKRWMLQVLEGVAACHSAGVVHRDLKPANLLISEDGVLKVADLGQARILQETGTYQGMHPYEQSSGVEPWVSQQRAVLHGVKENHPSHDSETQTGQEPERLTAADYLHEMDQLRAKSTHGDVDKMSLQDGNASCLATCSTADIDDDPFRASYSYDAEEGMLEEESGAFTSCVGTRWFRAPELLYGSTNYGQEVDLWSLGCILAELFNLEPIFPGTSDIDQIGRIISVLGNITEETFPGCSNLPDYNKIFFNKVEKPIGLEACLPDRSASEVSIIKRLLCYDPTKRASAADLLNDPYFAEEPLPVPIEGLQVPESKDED
How it was run: as §1

LOC_OS07G06570-cb004 = tested on: LOC_OS07G06570-cb004
How it was run: as §1

LOC_OS07G07230-cb001 = tested on: LOC_OS07G07230-cb001
How it was run: as §1

Sequence of LOC_OS06G16330-cb003 (as listed by the source): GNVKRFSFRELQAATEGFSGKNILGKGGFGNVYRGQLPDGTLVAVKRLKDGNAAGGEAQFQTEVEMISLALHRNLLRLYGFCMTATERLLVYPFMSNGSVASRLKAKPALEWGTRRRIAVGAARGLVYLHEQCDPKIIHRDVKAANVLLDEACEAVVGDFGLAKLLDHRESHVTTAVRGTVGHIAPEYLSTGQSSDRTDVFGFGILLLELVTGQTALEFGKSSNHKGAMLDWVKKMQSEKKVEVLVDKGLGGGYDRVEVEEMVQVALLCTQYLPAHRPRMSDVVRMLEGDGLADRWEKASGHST

Row | Compound | thermal shift delta Tm (LOC_OS04G57630-cb004) | thermal shift delta Tm (LOC_OS05G07850-cb002) | thermal shift delta Tm (LOC_OS05G16824-cb004) | thermal shift delta Tm (LOC_OS05G28520-cb001) | thermal shift delta Tm (LOC_OS05G30820-cb001) | thermal shift delta Tm (LOC_OS05G43570-cb004) | thermal shift delta Tm (LOC_OS06G16330-cb003) | thermal shift delta Tm (LOC_OS06G22820-cb001) | thermal shift delta Tm (LOC_OS07G06570-cb004) | thermal shift delta Tm (LOC_OS07G07230-cb001)
1 | Cc1ccc(C(=O)Nc2ccc(Oc3cc4cnn(C)c4cc3-c3cn[nH]c3)c(F)c2)c(=O)n1-c1ccc(F)cc1 | 1.06 °C | 12.9 °C | 0.64 °C | 0.91 °C | 0.24 °C | 1.08 °C | 5.02 °C | 1.28 °C | 1.37 °C | -0.23 °C
2 | COc1cc2nccc(Oc3ccc(NC(=O)NC4CC4)c(Cl)c3)c2cc1C(N)=O [Lenvatinib (E7080)] | 1.31 °C | 3.32 °C | -2.91 °C | 0.18 °C | 0.7 °C | 0.32 °C | 1.75 °C | 0.98 °C | 0.84 °C | 0.35 °C
3 | Cn1cc(-c2ccc(F)c(C(F)(F)F)c2)nc1C1CCN(c2ncnc3[nH]ncc23)CC1 | 0.14 °C | 0.42 °C | -7.63 °C | 0.22 °C | 0.54 °C | 0.45 °C | 0.11 °C | 0.36 °C | 0.72 °C | 0.63 °C
4 | Cn1c(=O)c(F)c(Nc2ccc(I)cc2F)c2c(=O)n(C[C@@H](O)CO)cnc21 | 0.47 °C | 1.59 °C | -1.32 °C | 0.23 °C | 0.72 °C | 1.08 °C | 0.18 °C | 0.76 °C | 0.33 °C | 0.02 °C
5 | CCC(=O)Nc1cccc(Oc2nc(Nc3ccc(N4CCN(C)CC4)cc3OC)ncc2Cl)c1 | 0.17 °C | 5.91 °C | -0.12 °C | 0.72 °C | 0.41 °C | 0.44 °C | 0.62 °C | 0.4 °C | 0.81 °C | 0.4 °C
6 | O=C(O)c1ccc2c3c1cccc3c(=O)n1c3ccccc3nc21 | 0.77 °C | 7.31 °C | 1.51 °C | 0.41 °C | 0.73 °C | 0.15 °C | 4.49 °C | 0.29 °C | 0.54 °C | 1.19 °C
7 | COc1cc(Nc2ncc(F)c(Nc3ccc4c(n3)N(COP(=O)(O)O)C(=O)C(C)(C)O4)n2)cc(OC)c1OC [Fostamatinib (R788)] | 1.74 °C | 12 °C | 12 °C | 0.41 °C | 2.2 °C | 0.38 °C | 12.2 °C | 0.25 °C | 0.55 °C | 0.44 °C
8 | CC1(C)C=Cc2c(ccc3c2OC[C@@H](c2ccc(O)cc2O)C3)O1 [Glabridin] | 0.75 °C | 1.39 °C | 7.49 °C | 0.24 °C | -0.16 °C | 0.51 °C | 0.92 °C | 0.89 °C | 0.51 °C | -0.99 °C
9 | C#Cc1cccc(Nc2ncnc3cc4c(cc23)OCCOCCOCCO4)c1 [Icotinib] | 1.01 °C | 8.46 °C | -0.7 °C | 0.87 °C | 0.31 °C | 0.43 °C | 3.06 °C | 0.81 °C | 1 °C | 0.07 °C
10 | COc1cc2ncc(-c3ccccc3)nc2cc1OC [Tyrphostin AG 1296] | 0.05 °C | 5.59 °C | 2.99 °C | -0.06 °C | 0.8 °C | 0.08 °C | 2.24 °C | 0.24 °C | 1.65 °C | 0.83 °C
11 | C=CC(=O)N1CCC[C@@H](n2nc(-c3ccc(Oc4ccccc4)cc3)c3c(N)ncnc32)C1 | 1 °C | 6.56 °C | 1.31 °C | -0.3 °C | 0.44 °C | 0.27 °C | 1.99 °C | 0.54 °C | 0.5 °C | 0.64 °C
12 | Cn1cc(/C=C2\C(=O)Nc3cccnc32)c2ccccc21 | 2.07 °C | 9.12 °C | 10.2 °C | 0.86 °C | 0.81 °C | 0.41 °C | 7.67 °C | 0.62 °C | 1.66 °C | 0.42 °C
13 | Cc1ccc(NC(=O)Nc2cc(C(F)(F)F)ccc2F)cc1Nc1ccc2c(c1)NC(=O)/C2=C\c1ccc[nH]1 | 0.83 °C | 1.9 °C | 2.11 °C | 0.81 °C | 0.73 °C | 1.98 °C | 1.54 °C | 1.12 °C | -0.24 °C | 1.34 °C
14 | Cc1c[nH]c2nc(Nc3ccc(N4CCN(C)CC4)c(F)c3)nc(-c3cccc(CC#N)c3)c12 | 4.89 °C | 15 °C | 12.3 °C | 3.05 °C | 0.83 °C | 1.16 °C | 17.6 °C | -0.11 °C | 2.22 °C | 0.57 °C
15 | O=C1NC(=O)/C(=C/c2cccc(C(F)(F)F)c2)S1 | 0.39 °C | 1.33 °C | -0.21 °C | 0.59 °C | 0.46 °C | 0.27 °C | 0.26 °C | 0.44 °C | 0.68 °C | 0.58 °C
16 | Cc1cc(C)c(/C=C2\C(=O)Nc3ccccc32)[nH]1 [Semaxanib (SU5416)] | 0.62 °C | 6.49 °C | 8.99 °C | 0.65 °C | 0.48 °C | 0.37 °C | 6.54 °C | 0.6 °C | 1.4 °C | -0.2 °C
17 | C[C@@H](N)c1ccc(C(=O)Nc2ccnc3[nH]ccc23)cc1 | 0.16 °C | 3.37 °C | -0.56 °C | 0.67 °C | 0.3 °C | 0.84 °C | 2.93 °C | 0.59 °C | 0.72 °C | -0.1 °C
18 | Cc1nc(Nc2n[nH]c3c2CN(C(=O)N[C@H](CN(C)C)c2ccccc2)C3(C)C)c2sccc2n1 | 0.4 °C | 1.45 °C | 5.08 °C | 2.24 °C | 0.45 °C | 1.95 °C | 0.72 °C | 2 °C | 1.67 °C | 0.02 °C
19 | Cc1c(C(=O)N2CCOc3ccc(-c4ccc(N)nc4)cc3C2)ccc(S(C)(=O)=O)c1F | 0.14 °C | 0.91 °C | -4.24 °C | 0.33 °C | 0.36 °C | 0.13 °C | 1.82 °C | 0.73 °C | 0.94 °C | 0.23 °C
20 | CCn1c(=O)c(-c2cc[nH]n2)cc2c(C)nc(N)nc21 | 0.11 °C | 3 °C | -1.71 °C | 0.22 °C | 0.35 °C | -0.07 °C | 0.86 °C | 0.06 °C | 0.51 °C | 0.61 °C
